CtBP-E1A inh – inhibitors of CtBP/E1A interaction; AlphaScreen GST-E1A/His-CtBP binding, 1536-well; hits give low values; activity change, % (no concentration beside the values); 340,000 compounds, 0.49% hits
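AlphaScreen with 125 nM GST-E1A and 125 nM His-CtBP (5X stocks) in Tris pH 8.0, 300 mM NaCl, BSA, Tween 20, TCEP. Compounds preincubated 2 h at 37 deg C, then glutathione donor/nickel acceptor beads added for 1 h at 37 deg C in dark.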
JMJD2E inh – blocks human JMJD2E demethylase activity; Potency, µM (top dose mostly 57.1 µM), without a hit: at the top dose activity change, negative = inhibition, most hits filed as inhibitors; JMJD2E catalytic domain, FDH-coupled NADH fluorescence (FDH is formaldehyde dehydrogenase); 230,000 compounds, 1.6% hits; B2RXH2; AID 2147; active means well fitted inhibition curve with a large enough effect, not every such curve was filed as active; inconclusive means small, poorly fitted or top-dose-only effect, or another doubt; inactive means no such curve, though single readings can be large or run the other way;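 further: potency means the concentration at half of the fitted maximal effect; 0% = wells with enzyme and -100% = buffer wells without enzyme; nearly all actives have a fitted effect of over 50% in size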
L3MBTL1 inh – L3MBTL1 (human) inhibition | AlphaScreen L3MBTL1–H3K9me1 peptide binding | 230,000 compounds, 0.66% hits | Potency, µM (highest dose often 57.1 µM), for inactives: at the highest dose activity, negative = inhibition, hits mostly inhibitors; active means well fitted inhibition curve with a large enough effect; inconclusive means small, poorly fitted or top-dose-only effect; inactive means no such curve, though single readings can be large or run the other way; further: potency means the concentration at half of the fitted maximal effect; nearly all actives have a fitted effect of over 60% in size
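AlphaScreen proximity signal between nickel-chelate acceptor and streptavidin donor beads (final 10 ug/mL) reports binding of 50 nM L3MBTL1 to 75 nM biotin-H3 K9me1 peptide; complex incubated with compounds 30 min at room temperature; cefsulodin titration as control.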
Six1-Eya2 inh – blocks human Six1 binding to Eya2 | activity change, % (no concentration beside the values) | AlphaScreen GST-Six1/His-Eya2 binding, biochemical; hits give low values | 360,000 compounds, 0.56% hits | Q15475+O00167
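Six1/Eya2 binding was read as AlphaScreen signal after compounds were pinned into GST-Six1 plus His-tagged Eya2 (5X stock 250/500 nM) in pH 8.0 Tris/NaCl/TCEP buffer, beads added, then incubated 1 h, 37 C, dark.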
* hit, by the source's call; ? = inconclusive; nt = no result shown; [ ] = another dose, or the depositor's remark. Only a selection was taken, and hits are over-represented in it overall. Unless noted, no stated cut-off is given here; in the data, active means activity change below about -65%; inconclusive means mostly about -30% to -63%; inactive means weaker than that. Unless noted, on the % scale 0 is the no-effect control and ±100 the full control effect.

SMILES	CtBP-E1A inh	JMJD2E inh	L3MBTL1 inh	Six1-Eya2 inh
CSc1nsc(/C=C/Nc2ccc(F)cc2)c1C#N	nt	?	-6%	1
COCCN=C1OC(=O)N2C(=O)C3=C4C(C[C@H]5C(=O)N(CC(=O)OC)C(=O)[C@H]5[C@H]4[C@@]12Cc1ccccc1)[C@H]1C(=O)N(CC(=O)OC)C(=O)[C@H]1[C@H]3C (stereo partly drawn)	nt	-2%	nt	nt
Oc1ccccc1N=Cc1sc2ccccc2c1Cl	1	22µM*	-1%	-7
O=C(CNc1cccc2ccccc12)N/N=C/c1ccccn1	-7	?	-14%	-15
CC(=O)C1=C(c2ccccc2)NC(=S)NC1c1ccc(O)c(O)c1 (stereo not drawn)	-17	22µM*	?	9
CCCCC[C@H](O)/C=C/[C@@H]1[C@H](C/C=C\CCCC(=O)O)[C@@H](O)C[C@H]1O	nt	3%	nt	nt
CN(Cc1cccs1)C(=O)CNC(=O)c1ccco1	6	nt	nt	2
CCOC(=O)C1CCN(C(=S)NC2CC3C=CC2C3)CC1 (stereo not drawn)	13	-1%	4%	7
CN=c1scc(C)n1/N=C/c1ccc(O)c(O)c1O	?	7.9µM*	nt	?
O=C1/C(=C\c2ccc(O)c(O)c2)C(c2ccccc2)=NN1c1ccccc1	4	14µM*	14µM*	-17
COc1ccc(-c2nc(-c3ccccc3)oc2Nc2ccccc2C)cc1	nt	-5%	nt	nt
COC1=CC(=O)c2ccccc2C1=O	-25	nt	-10%	-17
COc1ccc(C(=O)c2cc([N+](=O)[O-])ccc2N2CCN(C)CC2)cc1	-11	1µM*	-10%	1
Oc1cc2c(cc1O)[C@@H]1c3ccc(O)c(O)c3OC[C@]1(O)C2	nt	14µM*	nt	nt
CC12CCC(C(=O)N/N=C/c3ccc(O)cc3O)(OC1=O)C2(C)C (stereo not drawn)	-88*	25µM*	-21%	-68*
O=C(O)[C@@H](O)[C@@H](O)[C@@H](O[C@H]1O[C@@H](CO)[C@@H](O)[C@@H](O)[C@@H]1O)[C@@H](O)CO	nt	4%[25.5 µM]	nt	nt
O=C1C(=Cc2ccco2)C(=O)c2ccccc21	-3	-24%	?	-7
Cc1ccc(N/N=C(/Sc2nnnn2-c2ccccc2)C(=O)c2ccccc2)cc1	?	9%	-1%	-78*
Oc1c(C(c2ccccc2)N2CCOCC2)ccc2ccccc12 (stereo not drawn)	-5	nt	nt	-13
O=C(CCCn1c(SCC(=O)c2ccc(O)c(O)c2)nc2ccccc2c1=O)NCC1CCCO1 (stereo not drawn)	-7	8.9µM*	?	-8
O=C1OCCN1/N=C\c1ccc([N+](=O)[O-])o1	nt	-25%[25.5 µM]	nt	nt
CCCCC/C=C\C/C=C\C/C=C\CCCCC(=O)NC(C)C(=O)O (stereo not drawn)	nt	4%	nt	nt
CC[n+]1c(C)n(C)c2cc(S(=O)(=O)N(C)C)ccc21	9	10µM*	6%	6
CCCCCCN(C(=O)CCCCCN1C(=O)NC(c2ccc3ccccc3c2)C(C(=O)OCc2ccccc2)=C1C)C(C(=O)NCCCC)c1ccc(OCC(=O)OC)c(C(=O)OC)c1 (stereo not drawn)	nt	-11%	nt	nt
CCc1n[nH]c(=S)n1/N=C/c1ccccn1	-2	nt	-4%[2.29 µM]	1
SMILES	CtBP-E1A inh	JMJD2E inh	L3MBTL1 inh	Six1-Eya2 inh
Oc1c(I)cc(Cl)c2cccnc12	-95*	14µM*	?	-95*
O=C1CNC(=S)N1CCc1ccc(O)c(O)c1	6	13µM*	nt	-5
CN(C)c1ccc(-c2cc(O)c3ncccc3c2)cc1	nt	nt	-6%	nt
CS(=O)(=O)Nc1ccc(N2CCN(c3ccc(C(F)(F)F)cn3)CC2)nc1	-2	-11%	-8%	0
O=C(Nc1cccc(Br)c1)Oc1cccc2cccnc12	?	nt	nt	-90*
CN=c1scc(-c2cccs2)n1/N=C/c1ccc(O)c(O)c1O	-88*	14µM*	14µM*	-77*
C=CCn1nc([N+](=O)[O-])nc1Sc1cccc2cccnc12	-95*	-6%	28µM*	-94*
CC(/C=C/c1ccccc1)=N/NC(=O)c1cnccn1	-5	1%	-5%	-86*
COc1cc(/C=C(\C#N)C(=O)Nc2cccc(C(=O)O)c2)ccc1OCc1ccc(F)cc1	-70*	nt	nt	-14

High-throughput results: PubChem, National Center for Advancing Translational Sciences (NCATS)
